According to PubChem BioAssay (NCI):
The panel holds about 83,000 compounds, 20% with a hit somewhere; the sample as a whole holds those more often.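 Cell lines were cultured in 96-well plates, exposed to a single compound concentration, and assessed for percent growth 48 hours later.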 A number with no mark means an inactive call. Activity calls are given as the source filed them.

System: TK-10 renal
Assay: NCI-60 one-dose screen, 48 h (100 = growth as untreated, 0 = no growth, -100 = all killed)
Settings: 10 µM
Method: Growth inhibition of the TK-10 human tumor cell line is measured as a screen for anti-cancer activity. Cells are grown in 96 well plates and exposed to the test compound for 48 hours. Compounds are tested at a single concentration, which is 10^-5 M for most compounds. The reported endpoint is percent growth (GI% or GIPRCNT), where numbers from 0 - 100% represent growth inhibition, and numbers from -100% - 0 represent cell death. For example, a value of 40 represents 60% growth inhibition. A value of 0 means no net growth occurred over the course of the experiment. A value of -40 indicates 40% of cells at the beginning of the experiment died by the end of the experiment. A value of -100 means all cells are dead at the end of the experiment.
NCI-60 Human Tumor Cell Lines Screen was performed using the standard one-dose NCI protocol, which is described in more detail at https://dtp.cancer.gov/discovery_development/nci-60/default.htm.
Compounds with GIPRCNT values below 10 were considered active. Activity score was based on GIPRCNT using the following formula: […]
Score is 0 for GIPRCNT values of 100 or above, 50 for GIPRCNT values of 0, and 100 for GIPRCNT values of -100.

SMILES	growth
COc1cc(-c2cc(/C=C3\C(=O)Nc4cc(Cl)ccc43)[nH]n2)cc(OC)c1OC	60.9%
COc1ccc(Cn2c(C(N)=O)cc3c2-c2nc(N)ncc2CCC3)cc1	108%
C#Cc1ccc(-n2c(/C=C/c3ccc4ccccc4n3)nc3ncccc3c2=O)cc1	-44.4% (active)
CNc1ccc(CSc2ccc(C)cc2)cc1	86.1%
COc1ccc(-c2nc3sc(C4CC4)nn3c2/C=C2/C(=O)Nc3ccc(OC)cc32)cc1	95.8%
O=C(Nc1cccc(-n2cc(-c3ccncc3)c(-c3ccc(O)c(Cl)c3)n2)c1)c1ccc(N2CCOCC2)c(C(F)(F)F)c1	73.4%
COc1cc(Cl)cc(-c2nn(-c3cccc(NC(=O)c4ccc(Cl)c(Cl)c4)c3)cc2-c2ccncc2)c1	104%
COc1cc(C(=C2O[C@@H]([C@H]3COC(C)(C)O3)[C@H]3OC(C)(C)O[C@@H]23)c2cc(OC)c(OC)c(OC)c2)cc(OC)c1OC	111%
O=C1C(=O)c2ccccc2C(O)=C1CCCc1ccc(C2CCCCCC2)cc1	61%
CC(=O)/C(=C/c1ccccc1)C(=O)CC(C)C	84.2%
N=C(N)c1ccc(-c2ccc(-c3ccccc3)o2)nc1	111%
C[C@]12CC[C@@H]3c4ccc(O)cc4C[C@@H](O)[C@H]3[C@@H]1CC[C@@H]2O	111%
c1ccc([C@H]2CN3CCSC3=N2)cc1	112%
O=C(Nc1ccncc1)C(=O)c1cn(S(=O)(=O)c2cccc3ccccc23)c2ccccc12	88.3%
O=C1/C(=C\c2ccc(Cl)cc2)CN(C(=O)c2ccccc2)C/C1=C\c1ccc(Cl)cc1	94.7%
Clc1ccc(Nc2ccnc(NCCNc3ccnc4cc(Cl)ccc34)n2)cc1	-29.9% (active)
CC/C(C)=C(\C)C(=O)O	105%
COc1cc2c(cc1OC)N(CCO)C1=C(C(=O)OC1)C2c1ccc(Cl)c(Cl)c1 (stereo not given)	98.7%
Nc1c(C(=O)Nc2cccc3ccccc23)sc2nc3c(cc12)C(=O)CCC3	74.7%
COc1ccc(-c2cc(/C=C3\C(=O)Nc4ccc(Cl)cc43)[nH]n2)cc1OC	90%

SMILES	growth
CCN(CCCCCCN1CC(=O)N(CCCCCCN(CC)Cc2ccccc2OC)CC1=O)Cc1ccccc1OC	87.6%
N#Cc1ncc(Br)c(NC2CCCCCC2)n1	134%
O=C(Nc1ccncc1)C(=O)c1cn(S(=O)(=O)c2cccc(Cl)c2)c2ccccc12	87.6%
S=C1SCC(c2ccccc2)S1 (stereo not given)	107%
O=[N+]([O-])c1cccc(N=Cc2ccc3c(c2)OCO3)c1	106%
COc1cccc(Cn2c(-c3nonc3N)nc3ccccc32)c1	31.7%
O=C(Nc1cccc(-n2cc(-c3ccncc3)c(-c3ccc(O)c(Cl)c3)n2)c1)c1cc(C(F)(F)F)cc(C(F)(F)F)c1	62%
CSc1nn(-c2ccccc2)c2ncnc(Oc3ccc(C)cc3)c12	94.2%
COc1cc(-c2nn3c(/C=C4/C(=O)Nc5ccccc54)c(-c4ccc(C)cc4)nc3s2)cc(OC)c1OC	-18.7% (active)
O=C(CCCCC(=O)Nc1ccc2c(c1)/C(=C/c1ccc[nH]1)C(=O)N2)NO	86%
Nc1ncn([C@@H]2O[C@H](CO)[C@@H](O)[C@H]2O)c(=O)n1	40.5%
CCCC(F)C(=O)O (stereo not given)	98%
COc1cccc(-c2cc(-c3cccc(NS(C)(=O)=O)c3)nc(N)c2C#N)c1O	71.3%
COc1ccc(C2CC(c3ccc(N(C)C)cc3)=NN2c2ccc(S(N)(=O)=O)cc2)cc1 (stereo not given)	44.9%
CCN(CC)CCOc1nc2cc(OC)c(OC)cc2c2c1-c1ccc(OC)cc1C2=O	105%
CC1=C(N2CCOCC2)C(N2CCOCC2)=C(C)C(=O)C1=O	99%
CCN(CC)CCCC(C)Nc1ccc2ccc(Cl)cc2n1 (stereo not given)	100%
COc1cc2nc(Nc3cccc(NC(C)=O)c3)nc(N)c2cc1OC	150%
O=C(/C=C/c1cc2ccccc2[nH]c1=O)c1ccc2c(c1)OCO2	97.3%
CCC1(C(C)C)NC(=O)NC1=O (stereo not given)	113%
